Measured values reported in PubChem BioAssay AID493240 (Broad Institute, 2011).
The campaign covered roughly 1,300 compounds. About 270 (21%) were called active. How the calls were made is not given here. Only a sample is shown. Results with a measured potency or affinity are listed apart.

Experiment: SK-MEL-5 parental cell viability loss, dose response, orthogonal assay for MITF inhibitor project, CellTiter-Glo, cherry-picked, set 3 (AID 493240)
Conditions: SK-MEL-5 viability, ATP luminescence (CellTiter-Glo), 24 h; series mostly up to 35 µM; activity change, negative = viability loss: at the top concentration

Row | SMILES | activity change, negative = viability loss
1 | COc1ccc(/C=N/N=C2/SCC(=O)N2Cc2ccccc2)cc1 | -11.2% (inactive)
2 | Cc1ccc(C)c(S(=O)(=O)N2CCN(Cc3ccc(O)c4ncccc34)CC2)c1 | -33.8% (inactive)
3 | CC1CCCC(NC(=O)NC(=O)CCl)C1C (stereo unspecified) | -4.56% (inactive)
4 | Cc1ccc(-c2cn3cc(C)ccc3n2)cc1 | -17.5% (inactive)
5 | O=C(O)c1cccc(NC(=S)N/N=C/c2ccccn2)c1 | -4.83% (inactive)
6 | CC1=NOC(=O)/C1=C\c1ccc(-c2cccc(Cl)c2)o1 | -12.6% (inactive)
7 | CC(C)[C@H](NC(=O)OC(C)(C)C)c1nnc(S(=O)(=O)Cc2c(F)cccc2Cl)o1 | -44.2% (inactive)
8 | C/C(=N\NC(=O)C1COc2ccccc2O1)c1ccccn1 (stereo unspecified) | -29.1% (inactive)
9 | Cc1cc(C)c2c(N)c(C(=O)Nc3ncc(C)s3)sc2n1 | -29.7% (inactive)
10 | CC(OC(=O)c1ccc([N+](=O)[O-])s1)C(=O)NC1CCCCC1C (stereo unspecified) | 1.2% (inactive)
11 | Clc1c(-c2ccccc2)nc2ccccn12 | -2.85% (inactive)
12 | Cn1nnnc1Sc1ncnc2scc(-c3ccc[nH]3)c12 | -22.3% (inactive)
13 | C=C1CCC[C@]2(C)C[C@H]3OC(=O)C(CN4CCCCC4CO)[C@H]3CC12 (stereo partly specified) | 20.2% (inactive)
14 | COc1cc(/C=N/NS(=O)(=O)c2ccc(C)cc2)ccc1OCc1cccc(C(=O)O)c1 | 6.32% (inactive)
15 | CCOc1cc(/C=N/Nc2cccc(C(=O)O)c2)ccc1OC(=O)c1ccccc1 | -4.54% (inactive)
16 | COc1cc(/C=N/NS(=O)(=O)c2ccc3ccccc3c2)ccc1OCc1ccc(C(=O)O)cc1 | 0.683% (inactive)

Row | SMILES | activity change, negative = viability loss
17 | CCOc1cc(/C=C2/NC(=S)NC2=O)ccc1OCc1ccc([N+](=O)[O-])cc1 | -31.2% (inactive)
18 | O=C(Cn1nnc(-c2ccccc2Cl)n1)N1CCCCC1 | 7.72% (inactive)
19 | CC(C)OC(=O)CSc1nc2cc3c(cc2cc1C#N)OCO3 | -2.87% (inactive)
20 | CCOc1ccc(OCc2ccc(C(=O)N/N=C(\C)c3ccccn3)cc2)cc1 | -41.8% (inactive)
21 | C/C(=N\NC(=O)Cc1ccc(Cl)cc1)c1ccccn1 | -31.1% (inactive)
22 | O=C(Nc1nc2ccccc2s1)Nc1ccc(F)cc1F | 3.41% (inactive)
23 | O=C(Nc1ccccc1)O/N=C/c1ccc(F)cc1 | -11.8% (inactive)
24 | O=C(N/N=C/c1ccccc1)c1ccco1 | -4.03% (inactive)
25 | CCC(=O)OCCNc1cc(Sc2nc3ccccc3[nH]2)c2nonc2c1[N+](=O)[O-] | -31.7% (inactive)
26 | Cc1cc(C)nc(S/C=C/C(=O)c2ccccc2F)n1 | -22.5% (inactive)
27 | CC(=O)N/C(N)=N/c1nc2cc(C)ccc2o1 | -5.21% (inactive)
28 | COc1ccccc1N1CCN(/N=C/c2ccc([N+](=O)[O-])cc2)CC1 | 5.48% (inactive)
29 | CN(c1ccc(O)cc1)c1nc(O)c(C2=c3ccccc3=NC2=O)s1 | 2.68% (inactive)
30 | CCOC(=O)C1CCCN(C(=O)C2CCN(S(=O)(=O)CC)CC2)C1 (stereo unspecified) | 4.63% (inactive)
31 | Nc1ccc(-c2nc3ccc(C(=O)O)cc3s2)cc1 | -9.29% (inactive)
